In PubChem BioAssay (NCI) one finds growth data, which are given here for nine compounds.

About 83,000 compounds went through this panel and 20% of them were active in at least one assay; those are over-represented in the sample as a whole.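 96-well plates, one dose, 48 hours. Percent growth reported; active if below 10.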 Unmarked numbers belong to inactive results. Calls of active or inactive are those of the source.

Test systems include NCI-H23 lung; NCI-H226 lung; NCI-H322M lung; HOP-62 NSCLC; NCI-H460 lung; NCI-H522 lung; A549/ATCC NSCLC; 786-0 renal; COLO 205 colon; DU-145 prostate; MALME-3M melanoma; MDA-MB-231 breast; RXF 393 renal; SF-268 CNS; SF-295 CNS; SF-539 CNS; UACC-257 melanoma; M14 melanoma.
What all share (assay): NCI-60 one-dose screen, 48 h (100 = growth as untreated, 0 = no growth, -100 = all killed)
Conditions in all cases: 10 µM unless noted

Consider `COc1ccccc1CNCCCN1C(=O)c2ccc3c4c(ccc(c24)C1=O)C(=O)N(CCCOCCCCOCCCN)C3=O`, for which the growth in the assay with NCI-H23 lung was -67.6% (active); in the assay on NCI-H226 lung, -10.8% (active); in the assay on NCI-H322M lung it was -12.1% (active); with HOP-62 NSCLC it was 14%; in the assay with NCI-H460 lung, -65.5% (active); in the assay on NCI-H522 lung, -77.4% (active). The growth is -33.8% (active) in the assay on A549/ATCC NSCLC; 14.3% in the assay on 786-0 renal; -95% (active) with COLO 205 colon; -74% (active) in the assay on DU-145 prostate; -93.1% (active) in the assay on MALME-3M melanoma; -4.84% (active) in the assay with MDA-MB-231 breast. For the same compound, the growth in the assay on RXF 393 renal was -42.6% (active); with SF-268 CNS, -21.5% (active); in the assay on SF-295 CNS, -9.19% (active); in the assay on SF-539 CNS it was -34.9% (active); in the assay with UACC-257 melanoma, -91.7% (active); in the assay with M14 melanoma it was -85.4% (active).

As to `COc1cc(NC(=O)CSc2nc3ccc(Cl)cc3c(=O)n2Cc2ccccc2)cc(OC)c1OC`, the growth with NCI-H23 lung is 76.8%; in the assay with NCI-H226 lung, 46.4%; in the assay with NCI-H322M lung, 82.3%; in the assay with HOP-62 NSCLC it was 91.3%; in the assay on NCI-H460 lung it was 64.7%; with NCI-H522 lung it was 57.7%. Besides, the growth in the assay with A549/ATCC NSCLC was 67.3%; with 786-0 renal, 58.5%; in the assay with COLO 205 colon, 83.2%; with DU-145 prostate it was 72%; with MALME-3M melanoma it was 61.2%; in the assay on MDA-MB-231 breast it was 44.6%. Besides, the growth was 30.7% in the assay on RXF 393 renal; 59.3% with SF-268 CNS; 84.1% with SF-295 CNS; -6.78% (active) with SF-539 CNS; 70% in the assay with UACC-257 melanoma; 73.4% in the assay on M14 melanoma.

On to `C=C(c1ccc(C(=O)NCCCn2ccnc2)cc1)c1cc2c(cc1C)C(C)(C)CCC2(C)C`, for which the growth in the assay on NCI-H23 lung was 44%; with NCI-H226 lung, 72.3%; in the assay on NCI-H322M lung it was 42.8%; in the assay with HOP-62 NSCLC, 18%; in the assay with NCI-H460 lung, 13.9%; with NCI-H522 lung, 10.2%. Moreover, the growth is 40.3% in the assay with A549/ATCC NSCLC; -17% (active) with 786-0 renal; 10.3% in the assay with COLO 205 colon; 34% in the assay on DU-145 prostate; -1.54% (active) in the assay on MALME-3M melanoma; 28.7% in the assay with MDA-MB-231 breast. The growth is 35.8% in the assay with RXF 393 renal; 38.5% in the assay on SF-268 CNS; -29.6% (active) with SF-295 CNS; 2.41% (active) with SF-539 CNS; 99.2% in the assay on UACC-257 melanoma; -76.4% (active) in the assay on M14 melanoma.

With `COc1ccc(-c2cnnn2-c2nonc2-n2cccc2)cc1`, the growth with NCI-H23 lung was 3.55% (active); in the assay with NCI-H226 lung, 23.6%; with NCI-H322M lung, 49.6%; in the assay with HOP-62 NSCLC, 27.2%; in the assay with NCI-H460 lung, 7.52% (active); with NCI-H522 lung, -4.72% (active). The growth was 26% in the assay with A549/ATCC NSCLC; 36.6% in the assay on 786-0 renal; -43.1% (active) in the assay on COLO 205 colon; 9.22% (active) with DU-145 prostate; 47.8% in the assay on MALME-3M melanoma; 33.5% with MDA-MB-231 breast. For the same compound, the growth is -18.3% (active) in the assay on RXF 393 renal; 35.1% in the assay on SF-268 CNS; -17.2% (active) with SF-295 CNS; -13.9% (active) in the assay on SF-539 CNS; 65.6% in the assay on UACC-257 melanoma; -2.06% (active) with M14 melanoma.

`COc1cccc(-c2nc3sccn3c2-c2ccnc(NCCN3CCCNS3(=O)=O)n2)c1`: the growth in the assay on NCI-H23 lung is 99.4%; in the assay on NCI-H226 lung it was 81.4%; in the assay with NCI-H322M lung, 95.6%; in the assay on HOP-62 NSCLC, 123%; in the assay with NCI-H460 lung it was 68.8%; in the assay on NCI-H522 lung, 92.2%. Further, the growth is 99.2% in the assay on A549/ATCC NSCLC; 77.5% in the assay on 786-0 renal; 51.5% with COLO 205 colon; 79.2% in the assay on DU-145 prostate; 24.2% in the assay with MALME-3M melanoma; 83.3% in the assay with MDA-MB-231 breast. The growth with RXF 393 renal is 76.7%; with SF-268 CNS, 94.7%; with SF-295 CNS it was 106%; with SF-539 CNS it was 111%; in the assay with UACC-257 melanoma, 65.4%; in the assay with M14 melanoma, 18%.

For the compound `COc1ccccc1/C=C/C(=O)CCC(=O)O`, the growth in the assay with NCI-H23 lung is 106%; with NCI-H226 lung, 104%; in the assay on NCI-H322M lung, 101%; in the assay on HOP-62 NSCLC, 96.2%; with NCI-H460 lung it was 111%; with NCI-H522 lung, 103%. For the same compound, the growth with A549/ATCC NSCLC is 108%; in the assay on 786-0 renal, 96.7%; with COLO 205 colon it was 120%; in the assay on DU-145 prostate it was 108%; with MALME-3M melanoma it was 101%; in the assay on MDA-MB-231 breast, 114%. Further, the growth with RXF 393 renal is 127%; with SF-268 CNS, 111%; in the assay on SF-295 CNS, 105%; in the assay on SF-539 CNS, 97.5%; with UACC-257 melanoma it was 115%; with M14 melanoma, 99.8%.

As for `COc1cc(C2CC(=O)Nc3c2cnn3C)cc(OC)c1OC` (configuration not stated), the growth was 108% in the assay with NCI-H23 lung; 104% in the assay with NCI-H226 lung; 100% in the assay with NCI-H322M lung; 98.2% with HOP-62 NSCLC; 117% with NCI-H460 lung; 101% in the assay with NCI-H522 lung. In addition, the growth in the assay with A549/ATCC NSCLC was 107%; in the assay with 786-0 renal it was 103%; with COLO 205 colon, 110%; in the assay on DU-145 prostate, 108%; with MALME-3M melanoma it was 97.7%; in the assay on MDA-MB-231 breast, 118%. Besides, the growth in the assay on RXF 393 renal is 124%; with SF-268 CNS, 112%; in the assay with SF-295 CNS it was 105%; in the assay with SF-539 CNS it was 103%; in the assay with UACC-257 melanoma, 101%; in the assay on M14 melanoma, 103%.

Consider `CCOC(=O)c1ccc2c(c1)[n+](=O)c(C(=O)c1ccc3ccccc3c1)c(C(F)(F)F)n2[O-]`, for which the growth is -88.4% (active) in the assay on NCI-H23 lung; -93.7% (active) in the assay on NCI-H226 lung; 67.2% in the assay on NCI-H322M lung; -93.8% (active) with HOP-62 NSCLC; -100% (active) with NCI-H460 lung; -80.1% (active) in the assay on NCI-H522 lung. The growth with A549/ATCC NSCLC is -26.4% (active); in the assay with 786-0 renal it was -100% (active); in the assay with COLO 205 colon, -100% (active); in the assay on DU-145 prostate, -100% (active); in the assay on MALME-3M melanoma, -69.1% (active); with MDA-MB-231 breast, -99.4% (active). Further, the growth in the assay on RXF 393 renal was -71.2% (active); in the assay with SF-268 CNS, -88.8% (active); with SF-295 CNS, -84.8% (active); in the assay on SF-539 CNS it was -100% (active); in the assay with UACC-257 melanoma, -71.7% (active); in the assay with M14 melanoma, -100% (active).

For the compound `CCOC(=O)c1ccc2c(c1)nc(-c1ccc(Cl)cc1)n2-c1cc(C(C)(C)C)[nH]n1`, the growth was 44.5% with NCI-H23 lung; 29.5% in the assay with NCI-H226 lung; 64.1% with NCI-H322M lung; 39.3% in the assay with HOP-62 NSCLC; 23.1% in the assay with NCI-H460 lung; 26.1% in the assay on NCI-H522 lung. Moreover, the growth in the assay on A549/ATCC NSCLC was 39.9%; in the assay with 786-0 renal, 14.1%; in the assay on COLO 205 colon, 34.7%; in the assay on DU-145 prostate it was 53.4%; with MALME-3M melanoma it was 33.5%; with MDA-MB-231 breast it was 54.1%. Further, the growth is 21.4% in the assay on RXF 393 renal; 44.8% with SF-268 CNS; 16.9% with SF-295 CNS; 11.3% in the assay on SF-539 CNS; 73.2% in the assay with UACC-257 melanoma; 9.36% (active) with M14 melanoma.
